# Test results: PubChem BioAssay AID651597 (National Center for Advancing Translational Sciences (NCATS), 2012)
# Screen size: about 1,100 compounds; about 390 (35%) were called active. Another 30% or so got no clear call; they are omitted. Calls come from the whole dose curve; as a rule, active = well fitted inhibition curve with a large enough effect; inconclusive = small, poorly fitted or top-dose-only effect; inactive = flat fitted curve, though single readings scatter. Some of the results follow.
# Molecular target: Luciferin 4-monooxygenase (Photinus pyralis) (UniProt P08659)
# Assay: qHTS of Nrf2 Activators: Hit Validation in Secondary FLuc Assay; note: nearly all actives have a fitted effect of over 65% in size
# Details: firefly luciferase inhibition counter-screen, luminescence; series mostly up to 57.5 µM; activity, negative = inhibition: at the top concentration
# How it was run: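 Counter-screen on purified firefly luciferase with ATP and D-luciferin at Km concentrations; compounds flagged if they inhibit the enzyme, indicating possible reporter stabilization rather than ARE activation.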
# % is set by controls: 0 for no effect and ±100 for the full control effect; potency is the fitted concentration of half-maximal effect.
Compound,Potency,"activity, negative = inhibition"
Cc1c(CN(C)C)c2c(n1C)C(=O)c1ccc(Br)cc1-2,,7.53% (inactive)
O=C(Nc1cc(Br)ccc1O)c1cnn2c(C(F)F)cc(C3CC3)nc12,,-21.9% (inactive)
N#Cc1c(-c2ccco2)cc(-c2ccccn2)nc1N,12 µM (active),
O=C(NCc1ccco1)c1cccnc1-c1nc2ccccc2s1,10.7 µM (active),
O=C1/C(=C/c2ccccc2O)SC(=S)N1Cc1cccnc1,16.9 µM (active),
O=C(Nc1nc(=O)c2ccccc2s1)c1ccccc1,1.07 µM (active),
Cc1sc2ncnc(Sc3nnnn3-c3ccccc3)c2c1C,,-19.4% (inactive)
O=C(NC(=S)Nc1ccccc1O)c1ccccc1Cl,8.49 µM (active),
N#C/C(=C\c1ccccc1)c1ccccn1,9.53 µM (active),
CC1Sc2n(c3ccccc3[n+]2C)N=C1c1ccccc1 (stereo not drawn),,-0.681% (inactive)
O=C(Nc1ccccc1)Nc1cccc2nsnc12,2.69 µM (active),
O=C(CCN1C(=O)c2cccc3cccc(c23)C1=O)Nc1ccon1,,-23.6% (inactive)
O=C(Nc1ccc(Br)c(Cl)c1)c1ccco1,5.36 µM (active),
CCN1C(=O)/C(=C\c2ccco2)C(C(=O)OC)=C1C,,-1.69% (inactive)
Cn1cc([N+](=O)[O-])c(C(=O)Nc2ccc(-c3nc4ccccc4o3)cc2)n1,8.49 µM (active),
c1ccc(N2CC3COc4ccccc4C3=N2)cc1 (stereo not drawn),4.26 µM (active),
COc1cccc(NC(=O)c2nn(C)cc2Br)c1,12 µM (active),

Compound,Potency,"activity, negative = inhibition"
N/C(=N\OC(=O)c1cccc2ccccc12)c1cccnc1,,4.57% (inactive)
c1ccc(-c2cc3c(ccc4nonc43)nn2)cc1,,-18.2% (inactive)
COCCN(C(=O)COC(=O)/C=C/c1ccccc1Cl)c1c(N)n(Cc2ccccc2)c(=O)[nH]c1=O,,3.75% (inactive)
COc1ccc(Cl)cc1NC(=O)c1ccco1,,0.501% (inactive)
Brc1cc2c(cc1/C=N/Nc1nc3ccccc3s1)OCO2,2.69 µM (active),
O=C(CN1CCS(=O)(=O)CC1)N/N=C/c1cccc(C(F)(F)F)c1,,5.95% (inactive)
Cc1csc(NC(=O)Nc2ccccc2[N+](=O)[O-])n1,2.69 µM (active),
O=C1CC(C(=O)Nc2ccc(Br)cc2)S/C(=N\N=C\c2ccco2)N1 (stereo not drawn),,-7.55% (inactive)
CN1CCN(C(=O)/C=C/c2ccc([N+](=O)[O-])o2)CC1,,-3.66% (inactive)
CCOc1ccc(Br)cc1-c1noc(-c2cccs2)n1,,-20.8% (inactive)
Cc1nn(C)c(C)c1/C=C(/C(=O)C(C)(C)C)n1cncn1,,-4.22% (inactive)
COc1ccc(Cl)cc1C(=O)O/N=C(\N)c1ccccn1,10.7 µM (active),
Cc1cc(=O)n2nc(-c3ccccc3)sc2c1C#N,23.9 µM (active),
COC(=O)c1ccc2nc(-c3cccc(Br)c3)c(CC3CCCCC3)n2c1,,-30% (inactive)
Cc1c(=O)n(OCc2ccc(Cl)cc2)c2ccccc2[n+]1[O-],,1.48% (inactive)
O=C(Nc1ccc(F)cc1)c1cc2ccccc2o1,0.953 µM (active),
